Results on eight compounds are retold here after PubChem BioAssay.

Assay [1] in a line: binders of probe aFSTL3 on microarray, primary screen, stem cell growth factor project, biochemical, small-molecule microarray, fluorescence 635/667 (AID 1064).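 Note: measures binding of the biotinylated anti-FSTL3 antibody to printed compounds.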 The conditions noted are these: higher = more signal.
Assay [2] can be described thus: binders from COS7 lysate, DM2A8 probe, primary screen, torsin A project, cell lysate, small-molecule microarray, fluorescence 635/667 (AID 1065). Particulars: higher = more signal, COS7 lysate expressing mutant human TOR1A.
The nature of assay [3]: binders of probe aFGF2 on microarray, primary screen, stem cell growth factor project, biochemical, small-molecule microarray, fluorescence 635/667 (AID 1067).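 Note: measures binding of biotinylated aFGF2 protein to printed compounds on slides; z-score merges feature fluorescence and signal-to-noise across triplicate slides.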 Particulars: higher = more signal.
Assay [4] in a line: binders of probe aFGF10 on microarray, primary screen, stem cell growth factor project, biochemical, small-molecule microarray, fluorescence 635/667 (AID 1071).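 Note: score merges 667 nm spot intensity and signal to noise from triplicate slides.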 The conditions noted are these: higher = more signal.
In assay [5] the target is Neurogenic locus notch homolog protein 2 (Homo sapiens) (UniProt Q04721). Description: Notch2 binders on small-molecule microarrays, primary screen, biochemical, small-molecule microarray, 635 nm fluorescence, stem cell growth factors (AID 1073). Particulars: Notch2 binding, higher = more signal.
Neurogenic locus notch homolog protein 2 (Homo sapiens), sequence (Q04721 whole entry, looked up, canonical isoform): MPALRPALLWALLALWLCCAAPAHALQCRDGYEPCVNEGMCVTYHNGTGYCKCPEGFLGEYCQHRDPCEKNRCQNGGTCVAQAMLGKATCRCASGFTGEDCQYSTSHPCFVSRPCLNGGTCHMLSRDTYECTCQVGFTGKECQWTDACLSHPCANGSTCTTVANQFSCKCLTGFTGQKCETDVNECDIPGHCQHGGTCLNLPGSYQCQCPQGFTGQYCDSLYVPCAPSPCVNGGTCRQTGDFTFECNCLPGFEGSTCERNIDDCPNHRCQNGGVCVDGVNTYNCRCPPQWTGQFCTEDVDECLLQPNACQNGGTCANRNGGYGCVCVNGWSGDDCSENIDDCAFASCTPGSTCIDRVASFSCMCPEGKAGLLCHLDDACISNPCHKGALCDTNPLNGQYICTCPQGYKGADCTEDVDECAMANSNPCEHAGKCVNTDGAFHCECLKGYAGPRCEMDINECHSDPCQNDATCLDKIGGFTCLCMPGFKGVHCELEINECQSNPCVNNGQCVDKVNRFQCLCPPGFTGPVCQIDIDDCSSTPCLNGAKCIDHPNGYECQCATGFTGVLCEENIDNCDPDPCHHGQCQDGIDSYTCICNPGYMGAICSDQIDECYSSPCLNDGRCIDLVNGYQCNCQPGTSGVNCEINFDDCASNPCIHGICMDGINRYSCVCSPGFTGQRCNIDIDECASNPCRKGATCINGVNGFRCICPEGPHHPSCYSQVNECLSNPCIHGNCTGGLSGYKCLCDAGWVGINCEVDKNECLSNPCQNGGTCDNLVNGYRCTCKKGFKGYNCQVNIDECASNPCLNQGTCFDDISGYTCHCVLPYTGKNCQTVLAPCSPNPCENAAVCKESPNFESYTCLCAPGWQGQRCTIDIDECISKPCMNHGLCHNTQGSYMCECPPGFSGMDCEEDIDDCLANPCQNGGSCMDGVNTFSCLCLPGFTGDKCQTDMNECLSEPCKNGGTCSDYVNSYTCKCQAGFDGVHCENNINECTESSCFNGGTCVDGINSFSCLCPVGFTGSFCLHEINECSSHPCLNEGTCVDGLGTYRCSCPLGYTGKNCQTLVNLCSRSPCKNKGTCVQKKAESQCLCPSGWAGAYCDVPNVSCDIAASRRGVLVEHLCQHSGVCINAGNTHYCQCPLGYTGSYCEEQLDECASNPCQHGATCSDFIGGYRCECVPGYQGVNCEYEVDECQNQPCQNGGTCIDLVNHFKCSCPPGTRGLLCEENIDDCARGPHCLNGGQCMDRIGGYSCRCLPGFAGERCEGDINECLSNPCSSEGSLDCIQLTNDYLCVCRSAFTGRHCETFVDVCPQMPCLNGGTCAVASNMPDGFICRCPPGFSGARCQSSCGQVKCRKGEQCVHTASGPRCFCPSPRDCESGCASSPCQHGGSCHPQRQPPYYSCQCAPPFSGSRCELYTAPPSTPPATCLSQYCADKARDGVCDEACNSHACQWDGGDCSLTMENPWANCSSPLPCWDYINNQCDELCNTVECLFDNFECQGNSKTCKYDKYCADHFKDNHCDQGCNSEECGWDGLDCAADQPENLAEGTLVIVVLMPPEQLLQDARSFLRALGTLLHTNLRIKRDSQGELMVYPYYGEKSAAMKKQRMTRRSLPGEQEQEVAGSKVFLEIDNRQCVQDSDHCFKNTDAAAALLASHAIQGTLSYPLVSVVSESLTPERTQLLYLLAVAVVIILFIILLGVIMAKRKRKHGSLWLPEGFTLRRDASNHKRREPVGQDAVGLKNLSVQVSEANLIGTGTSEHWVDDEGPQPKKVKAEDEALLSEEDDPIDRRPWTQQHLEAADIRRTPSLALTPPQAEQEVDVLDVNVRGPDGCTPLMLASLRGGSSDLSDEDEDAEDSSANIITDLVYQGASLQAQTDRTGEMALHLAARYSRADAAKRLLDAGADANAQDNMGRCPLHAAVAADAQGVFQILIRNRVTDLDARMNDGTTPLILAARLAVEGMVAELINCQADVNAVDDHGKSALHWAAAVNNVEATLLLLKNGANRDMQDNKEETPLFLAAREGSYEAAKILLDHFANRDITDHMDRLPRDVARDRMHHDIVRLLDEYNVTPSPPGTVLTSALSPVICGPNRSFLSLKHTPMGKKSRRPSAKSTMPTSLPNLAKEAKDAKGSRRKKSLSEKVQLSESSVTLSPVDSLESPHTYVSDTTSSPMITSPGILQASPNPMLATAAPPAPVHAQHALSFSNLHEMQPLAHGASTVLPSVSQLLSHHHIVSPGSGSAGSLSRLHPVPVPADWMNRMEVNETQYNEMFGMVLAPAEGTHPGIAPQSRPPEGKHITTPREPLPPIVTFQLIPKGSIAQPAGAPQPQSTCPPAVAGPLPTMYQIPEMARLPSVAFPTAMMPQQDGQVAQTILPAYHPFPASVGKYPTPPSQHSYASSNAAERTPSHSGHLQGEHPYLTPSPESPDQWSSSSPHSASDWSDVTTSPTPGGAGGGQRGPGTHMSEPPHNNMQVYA
Assay [6] concerns the target Pro-neuregulin-1, membrane-bound isoform (Homo sapiens) (UniProt Q02297). Description: NRG1 binders on small-molecule microarrays, primary screen, psychiatric disease protein project, biochemical, small-molecule microarray, fluorescence 635/667 (AID 1075).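 Note: score combines 667 nm spot fluorescence with signal to noise.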 The conditions noted are these: NRG1 binding, 635 nm fluorescence, higher = more signal.
Assay [7] concerns Neuregulin-1 EGF-like domain. In words: binders of neuregulin-1 EGF-like domain, primary screen, biochemical, small-molecule microarray, 635 nm fluorescence (AID 1081).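 Note: binding of the protein to compounds printed on small-molecule microarray slides.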 Particulars: small-molecule microarray binding, higher = more signal.
Assay [8] can be described thus: FRG1 promoter luciferase signal modulators, primary screen, FRG1 inhibition for FSHD, cell-based, C2C12 myotubes, firefly/Renilla luciferase, luminescence (AID 1084). Particulars: higher = more signal, called active from +8 up or from −8 down.
The nature of assay [9]: binders of probe aFST on microarray, primary screen, stem cell growth factor project, biochemical, small-molecule microarray, fluorescence 635/667 (AID 1086).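 Note: score merges 667 nm fluorescence with signal-to-noise of each printed compound spot.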 The conditions noted are these: higher = more signal.
Assay [10] is described as follows: binders of probe aHhip on microarray, primary screen, stem cell growth factor project, biochemical, small-molecule microarray, fluorescence 635/667 (AID 1087).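 Note: score merges spot fluorescence at 667nm with spot signal to noise ratio.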 Particulars: higher = more signal.
Assay [11] concerns PRMT1 (protein arginine N-methyltransferase 1). Description: PRMT1 binders on small-molecule microarrays, primary screen, biochemical, small-molecule microarray, 635 nm fluorescence (AID 1088).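 Note: binding of Prmt1 protein to compounds spotted on small-molecule microarray slides.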 The conditions noted are these: small-molecule microarray binding, higher = more signal.
Assay [12] can be described thus: yeast growth modulation, basal conditions, primary screen, YJM789 clinical isolate, OD600, 24 h (AID 1089).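 Note: growth of clinical yeast isolate S. cerevisiae YJM 789 seeded 1000 cells per well; test concentration not given here.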 Particulars: S. cerevisiae YJM789 growth, higher = more signal, called active from +8 up or from −8 down.
Assay [13] can be described thus: fission yeast growth modulation, primary screen, strain 972, OD600, 24 h, no modulator (AID 1090).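 Note: basal condition with compound alone and no growth modifier present; test concentration not given here.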 Particulars: S. pombe 972 growth, higher = more signal, called active from +8 up or from −8 down.
Assay [14] is described as follows: S. cerevisiae growth modulation with rapamycin, primary screen, strain BY4716, OD600, 96 h (AID 1091). Note: test concentration not given here. The conditions noted are these: higher = more signal, called active from +8 up or from −8 down.
Assay [15] deals with Torsin-1A-interacting protein 2 (Homo sapiens) (UniProt Q8NFQ8). In words: LULL1 binders on small-molecule microarray, primary screen, cell lysate, human LULL1 lysate, 635/667 nm fluorescence (AID 1092).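 Note: probe is lysate of COS7 cells overexpressing human LULL1; score merges per-feature 667 nm fluorescence with signal-to-noise.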 Particulars: hLULL1 lysate binding, 635 nm fluorescence, higher = more signal.
Torsin-1A-interacting protein 2 (Homo sapiens), sequence (Q8NFQ8 whole entry, looked up): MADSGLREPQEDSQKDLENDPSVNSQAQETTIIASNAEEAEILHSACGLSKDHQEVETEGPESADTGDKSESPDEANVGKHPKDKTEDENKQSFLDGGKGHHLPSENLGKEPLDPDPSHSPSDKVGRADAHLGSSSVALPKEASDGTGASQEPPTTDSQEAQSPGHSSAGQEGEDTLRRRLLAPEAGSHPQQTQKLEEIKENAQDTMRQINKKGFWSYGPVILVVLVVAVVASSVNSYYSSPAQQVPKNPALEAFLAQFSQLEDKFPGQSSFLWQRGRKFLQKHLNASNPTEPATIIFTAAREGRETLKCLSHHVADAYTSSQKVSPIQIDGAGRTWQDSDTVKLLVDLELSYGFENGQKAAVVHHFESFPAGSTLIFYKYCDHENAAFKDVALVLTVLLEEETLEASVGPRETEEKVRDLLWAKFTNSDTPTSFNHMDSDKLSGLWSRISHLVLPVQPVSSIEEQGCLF
A short description of assay [16]: E. coli growth modulation, two-sided OD650, primary screen, E. coli filamentation project, strain DRC41, 24 h (AID 1093).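 Note: MC1000 strain lacking acrAB efflux and sulA so SOS filamentation is blocked; test concentration not given here.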 Particulars: OD650, 24 h, higher = more signal, called active from +8 up or from −8 down.
The nature of assay [17]: small-molecule microarray binders of probe aLefty2, primary screen, biochemical, biotinylated probe, 635/667 nm fluorescence (AID 1094).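 Note: score merges spot fluorescence near 667 nm with spot signal-to-noise ratio.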 The conditions noted are these: higher = more signal.
The subject of assay [18] is Noggin (protein binding on small-molecule microarray). Description: Noggin binders on small-molecule microarray, primary screen, biochemical, 635/667 nm fluorescence (AID 1095).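 Note: score merges 667 nm feature fluorescence with signal to noise over triplicate slides.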 The conditions noted are these: 635 nm fluorescence, higher = more signal.
Assay [19] has as its target Neurogenic locus notch homolog protein 3 (Homo sapiens) (UniProt Q9UM47). In words: NOTCH3 binders on small-molecule microarray, primary screen, biochemical, 635/667 nm fluorescence (AID 1096). Particulars: NOTCH3 binding, 635 nm fluorescence, higher = more signal.
The nature of assay [20]: small-molecule microarray binders of probe aEGFR, primary screen, biochemical, biotinylated probe, 635/667 nm fluorescence (AID 1097).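 Note: probe is a biotinylated anti-EGFR antibody binding compounds printed on slides; score combines fluorescence near 667 nm and signal to noise of each spot.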 Particulars: higher = more signal.

Calls of active or inactive are those of the source.

Pro-neuregulin-1, membrane-bound isoform (Homo sapiens), sequence (Q02297 whole entry, looked up, the tested form may be a part, canonical isoform): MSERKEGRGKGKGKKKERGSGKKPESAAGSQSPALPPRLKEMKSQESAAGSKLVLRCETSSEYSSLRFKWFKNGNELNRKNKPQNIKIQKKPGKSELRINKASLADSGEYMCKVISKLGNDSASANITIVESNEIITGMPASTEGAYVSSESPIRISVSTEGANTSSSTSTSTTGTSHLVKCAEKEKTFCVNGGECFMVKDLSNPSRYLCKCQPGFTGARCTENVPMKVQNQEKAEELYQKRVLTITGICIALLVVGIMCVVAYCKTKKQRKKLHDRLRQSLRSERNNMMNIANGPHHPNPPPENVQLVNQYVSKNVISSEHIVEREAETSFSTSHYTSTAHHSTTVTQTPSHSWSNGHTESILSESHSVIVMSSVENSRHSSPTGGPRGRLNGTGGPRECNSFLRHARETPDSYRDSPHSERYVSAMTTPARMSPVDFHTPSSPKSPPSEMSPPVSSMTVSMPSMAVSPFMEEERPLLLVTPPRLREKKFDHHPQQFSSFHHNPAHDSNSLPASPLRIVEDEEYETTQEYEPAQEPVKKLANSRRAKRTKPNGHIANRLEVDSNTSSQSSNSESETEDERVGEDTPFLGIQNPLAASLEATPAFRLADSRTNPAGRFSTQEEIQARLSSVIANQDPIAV

For `CO[C@@H](C(C)C)[C@@H](C)C1OC(=O)CC1O` (stereo not given in full), the composite z-score in [1] was -0.156; in assay [2] it was -0.126; in assay [3], -0.15; in assay [4], 0.0406; in assay [5] it was -0.402; in [6] it was -0.361. For the same compound, the composite z-score is 0.625 in assay [7]; -0.192 in assay [9]; -0.0193 in [10]; -0.255 in assay [11]; 0.338 in assay [15]; -0.161 in assay [17]. The composite z-score in assay [18] is -0.614; in assay [19], -0.716; in assay [20], -0.195. For the same compound, the z-score is 0.35 (inactive) in [8]; 0.0031 (inactive) in assay [12]; 0.0183 (inactive) in assay [13]; -0.582 (inactive) in [14]; 0.457 (inactive) in assay [16].

Regarding `CCN1C(=O)[C@H]2[C@H]3[C@H](O)[C@H](O)CC(=NO[C@@H]4O[C@H](CO)[C@@H](O)[C@H](O)[C@H]4O)[C@H]3CC[C@H]2C1=O`, the composite z-score is -0.396 in assay [1]; 1.06 in assay [2]; -0.138 in assay [3]; 0.235 in assay [4]; 1 in assay [5]; 0.259 in assay [6]. The composite z-score in [7] was 0.108; in [9], 0.293; in assay [10], 0.0274; in [11] it was -0.26; in [15], -0.127; in assay [17], -0.204. In addition, the composite z-score in assay [18] was 0.484; in assay [19], 0.65; in [20], -0.128. Moreover, the z-score in assay [8] is -1.07 (inactive); in assay [12], -0.862 (inactive); in assay [13], -0.238 (inactive); in [14], -0.14 (inactive); in assay [16] it was 0.12 (inactive).

Take `COC(=O)[C@H](Cc1ccccc1)NC(=O)[C@@H](C)CO`: the composite z-score in assay [1] is 0.503; in assay [2], 0.482; in assay [3], -0.0105; in assay [4] it was 0.417; in [5] it was 0.458; in assay [6] it was -0.35. Also, the composite z-score in [7] is 0.867; in [9] it was 0.53; in [10], -0.0672; in assay [11] it was 1.41; in [15], 0.738; in assay [17], 0.0498. Also, the composite z-score in assay [18] is 0.441; in [19] it was 0.588; in assay [20], 0.169. Moreover, the z-score in [8] is 0.313 (inactive); in [12], -0.152 (inactive); in assay [13], -0.187 (inactive); in assay [14], 0.22 (inactive); in assay [16] it was -0.503 (inactive).

Turning to `CON=C(C)CCN1CCc2nc(-c3ccccc3)c(-c3ccccc3)cc2C1`, the composite z-score in [1] was -0.262; in assay [2] it was -0.052; in assay [3], -0.128; in assay [4] it was -0.149; in assay [5], 0.195; in assay [6] it was 0.387. For the same compound, the composite z-score was -0.961 in assay [7]; 0.0046 in assay [9]; -0.201 in [10]; 0.0214 in [11]; -0.919 in assay [15]; -0.0699 in assay [17]. The figures for the composite z-score in assay [18], in assay [19] and in [20] were 0.107, 0.556 and -0.158, respectively. Besides, the z-score is 0.953 (inactive) in [8]; -1.08 (inactive) in assay [12]; -17.2 (active) in assay [13]; -3.67 (inactive) in assay [14]; 1.69 (inactive) in [16].

Turning to `Cc1cc2c(nc1C)CCCCN2CC(O)CN1CCCc2nc(-c3ccc(Br)cc3)ccc21` (stereo not given), the composite z-score was -0.193 in assay [1]; 0.514 in assay [2]; -0.019 in [3]; 0.673 in [4]; 0.513 in assay [5]; 0.548 in assay [6]. The composite z-score in assay [7] is 1.02; in [9], 0.5; in assay [10], -0.146; in assay [11] it was 0.829; in assay [15], -0.0639; in [17] it was -0.0083. Moreover, the composite z-score is 0.558 in assay [18], 1.11 in [19] and 0.0122 in assay [20]. Moreover, the z-score is 2.29 (inactive) in assay [8]; -0.178 (inactive) in assay [12]; -0.616 (inactive) in assay [13]; -0.051 (inactive) in assay [14]; 0.353 (inactive) in [16].

For `CCN1C(C)=C(C(=O)OC)[C@@H](c2ccccc2)N2C(=O)[C@](O)(C(=O)OC)CC(C(C)=O)=C12`, the composite z-score in assay [1] was -0.619; in assay [2] it was 0.159; in assay [3], -0.205; in [4] it was 0.372; in assay [5] it was 0.505; in [6] it was -0.125. The composite z-score was -0.254 in assay [7]; 0.101 in assay [9]; -0.0618 in assay [10]; 0.0774 in assay [11]; -0.25 in assay [15]; -0.313 in assay [17]. Also, the composite z-score in assay [18] is 0.768; in [19], 0.534; in assay [20] it was -0.0957. The z-score in assay [8] is -1.11 (inactive); in [12], 0.02 (inactive); in [13] it was -1.13 (inactive); in assay [14], 0.712 (inactive); in assay [16], 0.302 (inactive).

On to `CCOC(=O)NN=C1C[C@@H](O)[C@@H](O)[C@@H]2[C@@H]3C(=O)N(C[C@@H]4CCCO4)C(=O)[C@@H]3CC[C@H]12`, for which the composite z-score in assay [1] is -0.548; in assay [2], -0.274; in assay [3], -0.0217; in assay [4], 0.217; in [5], 0.701; in [6] it was 0.203. The composite z-score was 0.34 in assay [7]; -0.0482 in assay [9]; -0.143 in assay [10]; 0.611 in assay [11]; 0.448 in assay [15]; -0.179 in assay [17]. Also, the composite z-score was 0.481 in assay [18], 0.411 in assay [19] and -0.0668 in assay [20]. Also, the z-score in assay [8] is 0.577 (inactive); in assay [12], -1.43 (inactive); in assay [13], -0.318 (inactive); in assay [14] it was -0.0602 (inactive); in [16], 0.416 (inactive).

On to `CC(C)CN1CCc2nc(-c3ccccc3)c3c(c2C1)CO[C@@H](C)C3`, for which the composite z-score in assay [1] was -0.277; in [2], 0.306; in assay [3], -0.0291; in [4], 0.923; in [5] it was 1.31; in [6], 0.43. The composite z-score in [7] was 0.846; in assay [9], 0.147; in [10] it was -0.16; in assay [11] it was 1.42; in assay [15] it was 1.71; in [17], -0.145. Besides, the results for the composite z-score in assay [18], in [19] and in [20] were 1.5, 1.08 and 0.0914, respectively. Besides, the z-score is 0.955 (inactive) in [8]; -0.319 (inactive) in [12]; 0.218 (inactive) in assay [13]; -0.0674 (inactive) in assay [14]; 0.801 (inactive) in [16].
